The record followed here is PubChem BioAssay (NCI).

SMILES strings stand for the structures. Compounds without any hit were thinned out: in the full panel of roughly 83,000, 20% have a hit.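 96-well plates, one dose, 48 hours. Percent growth reported; active if below 10.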 Active and inactive are the calls of the source.

For this experiment, the system named is HL-60(TB) leukemia. The experiment in a line: NCI-60 one-dose screen, 48 h (100 = growth as untreated, 0 = no growth, -100 = all killed). Conditions: 10 µM unless noted.

Consider `Cc1cc(-c2cc(C)c(O)c(C)c2)cc(C)c1O`, for which the growth was 63.6% (inactive).

Regarding `Cn1cc(-c2ccc(-c3cn(C)c4ccc(Cl)cc34)[nH]2)c2cc(Cl)ccc21`, the growth was -37.8% (active).

On to `O=C1/C=C/[C@@H](O)[C@@H]2C[C@@H](O)C[C@H]2/C=C/CCC[C@H](CCc2cccc3ccccc23)O1`, for which the growth is -44.8% (active).

As for `O=C(Nc1ccc(Cl)cc1)c1cc(NCc2cc(O)ccc2O)ccc1O`, the growth was 0.347% (active).

For the molecule `O/N=C1\CCC2CCCCC2C1` (centres undefined), the growth was 98.8% (inactive).

For the molecule `c1cnc2[nH]cc(-c3nc(-c4ccsc4)cs3)c2c1`, the growth was 104% (inactive).

For the molecule `COc1ccc(C(=O)c2cc(OC)c(OC)c(OC)c2)cc1/C=C/C(=O)c1ccc(F)cc1`, the growth is 93.2% (inactive).

`COc1ccc(/C(C)=C(\c2ccc(Cl)cc2)c2ccc(OCCN3CCCC3)cc2)cc1`: the growth is 37.9% (inactive).

`CCN1C(=O)N(CC)C2C1NN=c1s/c(=C\c3ccco3)c(=O)n12` (centres undefined): the growth is -20.3% (active).

Regarding `COC(=O)[C@@H](Cc1c[nH]c2ccccc12)NC(=O)/C=C/c1ccccc1`, the growth is 0.51% (active).

On to `O=C(/C=C/c1ccc(O)c(O)c1)N1CCN(c2ccc(Cl)cc2)CC1`, for which the growth was 12.9% (inactive).

For the molecule `COC(=O)c1oc2c(C(=O)/C=C/c3ccc(OC)cc3)c(OCCN3CCOCC3)ccc2c1C`, the growth is -24.1% (active).

Regarding `FC(F)(F)c1ccc(-c2ncc(-c3ccc(C(F)(F)F)cc3)c(NCc3cc(C(F)(F)F)cc(C(F)(F)F)c3)n2)cc1`, the growth is 71.7% (inactive).

`FC(F)(F)c1cc(Nc2ccc3c(OCCCN4CCOCC4)cccc3n2)ccc1Cl`: the growth was 63.3% (inactive).
